Results on 89 compounds are retold here after PubChem BioAssay AID652054 (National Center for Advancing Translational Sciences (NCATS), 2013).

Among all 360,000 compounds or so, about 9,100 (2.5%) were called active. Roughly 4% stayed inconclusive and do not appear here. Rule as the data show it: active = max response below about -50%; inconclusive = no clear call, values can overlap the other calls; inactive = above that. The sample as a whole holds a higher share of actives than the screen did.
% is scaled to controls: 0 for no effect and ±100 for the full control effect.

Chain of D(3) dopamine receptor (Homo sapiens) (P35462 whole entry, looked up): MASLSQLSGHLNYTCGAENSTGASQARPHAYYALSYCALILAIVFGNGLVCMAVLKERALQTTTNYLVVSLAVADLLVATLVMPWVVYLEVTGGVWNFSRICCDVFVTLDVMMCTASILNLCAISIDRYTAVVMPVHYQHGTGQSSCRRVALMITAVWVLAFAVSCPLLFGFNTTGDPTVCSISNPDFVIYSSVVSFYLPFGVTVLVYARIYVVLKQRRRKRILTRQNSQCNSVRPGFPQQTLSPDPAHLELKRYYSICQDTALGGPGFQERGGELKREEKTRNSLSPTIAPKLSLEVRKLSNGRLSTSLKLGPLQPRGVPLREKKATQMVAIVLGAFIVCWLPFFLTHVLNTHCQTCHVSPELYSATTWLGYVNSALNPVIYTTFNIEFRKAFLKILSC

This assay concerns the target D(3) dopamine receptor (Homo sapiens) (UniProt P35462). As to the kind of experiment: qHTS of D3 Dopamine Receptor Antagonist: qHTS. As to conditions: D3R cells, DiscoveRx beta-arrestin luminescence, antagonist mode; hits give low values. The procedure, abridged: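 Cells expressing the human receptor were seeded at 1500 cells/well, incubated overnight at 37 degrees C in 5% CO2, then exposed to library compounds with dopamine controls for 90 minutes at 37 degrees C before luminescent detection.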
Consider `COC(=O)[C@@]12C[C@@H](CC(=O)NCCCCc3ccccc3)C(=O)N(CCc3ccc(OC)c(OC)c3)C1=CCC(C)(C)C2`, for which the max response, negative = inhibition is -7.78% (inactive).
Under `O=c1[nH]c(CSc2ncc(-c3ccc(F)cc3)n2Cc2ccco2)nc2ccccc12` stands 11.8% (inactive); under `S=c1[nH]nc2c3c4c(sc3ncn12)CCCC4`, -92.7% (active).
Under `COc1cccc(-c2cnc(C(O)c3ccccc3OC)[nH]2)c1` (centres undefined) stands 0% (inactive).
Under `CCCC(=O)N1CCC1(C)C(=O)NCc1ccc(C(C)C)cc1` (centres undefined) stands -6.82% (inactive); under `CC(Oc1ccccc1[N+](=O)[O-])C(=O)N/N=C/c1ccoc1` (centres undefined), -27.6% (inactive); under `O=C(/C=C/NNC(=O)c1cccc(Br)c1)c1ccccc1`, 0% (inactive).
`Cc1cc(C)n(-c2ccc(Cl)c(C(=O)O)n2)n1`: the max response, negative = inhibition is -86.2% (active).
Under `CCCN1C2CCCC1CC(NC(=O)c1cccc(OC)c1)C2` (centres undefined) stands 9.66% (inactive); under `COc1ccc(N2c3ccccc3CN(Cc3ccccc3)[C@@H](C)[C@H]2Cc2ccc(-c3ccccc3)cc2)cc1`, 9.42% (inactive); under `CC(=O)c1ccc(OCC(=O)N(C)C2CCS(=O)(=O)C2)cc1` (centres undefined), -0.617% (inactive).
Next, `CCN(c1ccccc1)S(=O)(=O)c1cc(C(=O)NCc2ccccn2)ccc1C`: 4.76% (inactive).
In the case of `NC1=CC(=O)C(=O)c2cccnc21`, the max response, negative = inhibition is -69.1% (active).
Regarding `CCc1nc2c(OCc3ccccc3)cccn2c1N(C)C(=O)c1ccco1`, the max response, negative = inhibition is -0.512% (inactive).
Under `O=C1CCN(CCc2ccccc2)CCN1CCOc1ccccc1` stands -8.76% (inactive); under `O=C(NCCCN1CCN(c2ccccc2F)CC1)C1CCC(=O)N1C1CCCCC1` (centres undefined), -78% (active); under `CC1(C)NC(=O)N(CC(=O)Nc2ccc(-c3ccccc3)cc2)C1=O`, 16.4% (inactive).
Next, `COc1cccc(CC2(CO)CCCN(Cc3ccc(OC(F)F)cc3)C2)c1` (centres undefined): 8.8% (inactive).
Under `N#Cc1ccc(-c2ccc3nccn3c2)cc1` stands 21.2% (inactive).
For the compound `O=C(CNC(=O)c1ccccc1)Oc1ccc([N+](=O)[O-])cc1`, the max response, negative = inhibition is -54.6% (active).
Under `CC(C)c1csc(CN2CCC(CO)(Cc3ccccc3)CC2)n1` stands -22% (inactive); under `Cc1cccc(C(=O)OCC(=O)Nc2sccc2C(N)=O)c1C`, 12.4% (inactive); under `COc1ccccc1C(=O)NCCC(=O)NC1=NCCS1`, 0% (inactive).
Next, `COc1ccc(Nc2oc(-c3ccccc3Cl)nc2C#N)cc1`: -54.1% (active); `CC1Cc2[nH][nH]c(=O)c2C(C2CC2)O1` (centres undefined): 2.81% (inactive).
For `CCOC(=O)N1CCN(CCC(=O)Nc2ccccc2)CC1`, the max response, negative = inhibition was -15.4% (inactive).
With `COc1ccc(C(CNC(=O)c2cc3c(s2)CCCC3)N2CCOCC2)cc1` (centres undefined), the max response, negative = inhibition was -51.3% (active).
`COc1cc(/C=N/n2c(C)n[nH]c2=S)ccc1OCc1ccccc1`: the max response, negative = inhibition was 4.09% (inactive).
Next, `CCn1c(SCC(=O)N2CCCC2=O)nc2ccccc21`: 7.76% (inactive); `CCCCN1C(=O)C(CC(=O)NCc2cccs2)CC(C(=O)N2CCCCCC2)=C1C` (centres undefined): 0% (inactive); `CCOC(=O)C1=C(c2ccc(OC)cc2)C(=O)c2ccccc2C1=O`: -64% (active).
Under `Cc1ccc(CN2CCN(Cc3ccc(OCCO)cc3)CC2CCO)o1` (centres undefined) stands 4.23% (inactive).
Next, `NC(c1ccccc1)c1csc(NC(=O)Nc2cccc(C(F)(F)F)c2)n1` (centres undefined): 18.1% (inactive); `CCc1nc2c(OCCOc3ccccc3)cccn2c1N(C)C(=O)c1ccc(OC)cc1`: -76.4% (active).
Consider `CC(=O)C[C@@H]1OC[C@H](C)N1S(=O)(=O)c1ccc(C)cc1`, for which the max response, negative = inhibition was 1.58% (inactive).
Next, `CN(C)CCN1CCN(c2cc(-c3cccc(Cl)c3)nc3ccnn23)CC1`: -22% (inactive); `CCOC(=O)c1[nH]c2ccc(OC)cc2c1NC(=O)CCN1CCN(Cc2ccccc2)CC1`: -54.8% (active).
Next, `CCCCOCCCNC(=O)C[C@@H]1C[C@@]2(C(=O)OCC)CCCC=C2N(CCC2=CCCCC2)C1=O`: 2.81% (inactive).
Next, `CCCCc1ccc(S(=O)(=O)NC(=O)C2(C)CCN2C(=O)c2ccccc2)cc1` (centres undefined): 0.751% (inactive); `COc1ccc(C(C)(O)c2nc(-c3cc(F)cc(F)c3)cs2)cc1` (centres undefined): 2.54% (inactive); `CCc1cccc(C)c1NC(=O)COC(=O)CC1CCCC1`: -10.7% (inactive).
Regarding `C[C@H]1CN([C@@H](C)CO)C(=O)c2cc(-c3cccc(F)c3)cnc2O[C@@H]1CN(C)S(C)(=O)=O`, the max response, negative = inhibition was 17.3% (inactive).
`CC(C)C[C@@H](COCc1ccc(Cl)cc1)N1CCN(C(=O)c2ccc(Cl)cc2Cl)CCC1=O`: the max response, negative = inhibition is 11.5% (inactive).
Next, `Brc1ccc2nc(-c3ccccc3)c(Cc3ccccc3)n2c1`: 23.1% (inactive); `c1ccc2cc3[nH]c(CN4CCCCC4)nc3cc2c1`: -50.3% (active); `CC1(C(=O)NS(=O)(=O)c2ccc3ccccc3c2)CCN1C(=O)C1(c2ccc(Cl)cc2)CCC1` (centres undefined): -21.3% (inactive).
Next, `CCc1ccccc1NC(=S)N(CCN1CCCCCC1)Cc1ccco1`: -28.8% (inactive); `O[C@H]1CN(Cc2cccs2)[C@@H](c2ccc(Cl)cc2)C[C@@H]1n1cc(C2CC2)nn1`: 8.97% (inactive).
Under `C[C@@H]1CN([C@@H](C)CO)C(=O)CCCn2nncc2CO[C@H]1CN(C)Cc1ccc(C(F)(F)F)cc1` stands 20.1% (inactive); under `COc1ccc(C2CC(=O)NC(=O)C2)cc1`, -22.1% (inactive); under `COc1ccc(CN2CCN(C(=O)c3cc(C4CC4)nn3-c3ccccc3)CC2)cc1F`, -50% (active).
As for `O=[N+]([O-])c1ccc(N=NNc2ccc([N+](=O)[O-])cc2)cc1`, the max response, negative = inhibition was -50.6% (active).
Under `CCOc1ccc(NS(=O)(=O)c2ccc(C(=O)NCC3CCCO3)cc2)cc1` (centres undefined) stands -69.2% (active); under `Cc1ccc(NC(=S)N(CCCN2CCCC2)Cc2cccn2Cc2ccc(Cl)cc2)cc1`, -19% (inactive); under `CCc1nc2ccc(C(=O)NC3CCN(Cc4ccccc4)CC3)cn2c1N(C)CCN1CCOCC1`, 14% (inactive).
In the case of `O=C(OCc1ccccc1)N1CCC2CC1c1ccc(-c3ccc4c(c3)OCO4)cc12` (centres undefined), the max response, negative = inhibition was -78.9% (active).
Next, `O=C(Nc1ccc(C2CC2(Cl)Cl)cc1)c1cccc([N+](=O)[O-])c1` (centres undefined): -14.6% (inactive).
Under `COc1ccc(NC(=O)C2(C)Cc3c(-c4ccc(C(N)=O)cc4)ccnc3O2)cc1` (centres undefined) stands -3.64% (inactive); under `O=C(C(=O)N1CCN(c2ccccc2)CC1)c1ccc2c(c1)OCO2`, -3.44% (inactive).
`Cc1ccc([N+](=O)[O-])cc1S(=O)(=O)N1CCCN(C)CC1`: the max response, negative = inhibition is -7.78% (inactive).
With `CCCCCCN1C[C@@H](O)[C@H](n2cc(COC(=O)c3ccccc3)nn2)C[C@@H]1c1ccc(Cl)cc1`, the max response, negative = inhibition was 3.45% (inactive).
Take `COc1ccc(S(=O)(=O)N2CCN(CC(=O)N3CCNC3=O)CC2)cc1OC`: the max response, negative = inhibition is 3.73% (inactive).
Next, `Cc1ccc(N(CC(O)CN2CCCC2)S(=O)(=O)c2ccccc2)cc1` (centres undefined): -57.8% (active).
For the compound `CCOc1ccc(C2/C(=C(/O)c3ccc4c(c3)CC(C)O4)C(=O)C(=O)N2CCCn2ccnc2)cc1` (centres undefined), the max response, negative = inhibition is -12.2% (inactive).
Under `COC(=O)[C@@]12C[C@@H](CC(=O)NCc3cccc(C(F)(F)F)c3)C(=O)N(Cc3ccco3)C1=CCC(C)(C)C2` stands -1.5% (inactive).
Next, `COc1cc(COCC(O)CN2CCN(Cc3ccc4c(c3)OCO4)CC2)cc(OC)c1OC` (centres undefined): -12.9% (inactive).
`Cc1ccc(-c2nnc(SCC(=O)N/N=C/c3cccs3)n2-c2ccc(C)cc2)cc1`: the max response, negative = inhibition is 11.6% (inactive).
Under `CCN1CCN(c2nc(Nc3cccc(F)c3)nc(N)c2[N+](=O)[O-])CC1` stands -76.5% (active); under `CC(C)C1CC2=C(C(=O)OC(C)(C)O2)C(c2ccc(F)cc2)O1` (centres undefined), -3.03% (inactive); under `COC(=O)C1=C(C)N(C)C(=O)NC1c1ccc([N+](=O)[O-])o1` (centres undefined), -10.8% (inactive).
Next, `COCCNC(=O)C1C(=O)Nc2ccccc2C(=O)N1c1ccc2c(c1)OCCO2` (centres undefined): 5.54% (inactive); `COC(=O)[C@@]12C[C@@H](CC(=O)N3CCCCC3)C(=O)N(Cc3ccc4c(c3)OCO4)C1=CCC(C)(C)C2`: -15.1% (inactive).
Next, `O=C1c2ccccc2C(=O)C1C(=O)C1CC1`: 4.87% (inactive); `CN(C)CCNc1ccc(-c2n[nH]c(=O)c3ccccc23)cc1[N+](=O)[O-]`: -21.7% (inactive); `O=C(Nc1ccc(S(=O)(=O)N2CCc3ccccc3C2)cc1)c1ccccc1`: 19.5% (inactive).
As to `COc1ccc(CN2CC(C(=O)NCCN3CCN(c4ccccc4F)CC3)CC2=O)cc1` (centres undefined), the max response, negative = inhibition was -22.6% (inactive).
Under `CCCCN(CC)CCCNC(=O)CS(=O)(=O)Cc1nc(-c2cccc(OC)c2)oc1C` stands -50.9% (active); under `COCC(C)NCc1cc(Br)ccc1OC` (centres undefined), 13.9% (inactive).
Under `N#Cc1ccc(C(=O)Nc2nc(-c3cccs3)c(C(=O)C(F)(F)F)s2)cc1` stands -58.8% (active).
In the case of `CCNC(=O)C1(C)CCN(C(=O)c2ccccc2)C1` (centres undefined), the max response, negative = inhibition was 0% (inactive).
Next, `NC(c1csc(NC(=O)Nc2ccccc2Oc2ccccc2)n1)c1ccccc1Cl` (centres undefined): 46.2% (inactive); `CCOC(=O)C1CCCN(C(=O)c2ccc(N(C)C)cc2)CC1` (centres undefined): 22.6% (inactive); `CC(=O)Nc1cncc(-c2ccccc2CO)n1`: 10.6% (inactive).
`Cc1cccc(CN2CCN(C3CN(Cc4cn(Cc5cc(C)cc(C)c5)nn4)S(=O)(=O)C3)CC2)c1` (centres undefined): the max response, negative = inhibition is 0.506% (inactive).
Under `NC(=O)CSc1nnc(-c2cccc(S(=O)(=O)N3CCOCC3)c2)o1` stands -19.7% (inactive).
Next, `CC1(C(=O)NCc2ccc3c(c2)OCO3)CCN1C(=O)Cc1cccc2ccccc12` (centres undefined): -2.93% (inactive); `O=[N+]([O-])c1ccc(C(S(=O)(=O)Cc2ccccc2)S(=O)(=O)Cc2ccccc2)cc1`: -9.27% (inactive).
Next, `COC(=O)c1ccc(-n2cnc3ccccc32)nc1`: 3.06% (inactive); `Cc1nc(C(F)(F)F)ccc1C(=O)N1CCC1(C)C(=O)NS(=O)(=O)c1ccc(F)cc1F` (centres undefined): 19.8% (inactive).
